Data as given in PubChem BioAssay (NCI).
About 83,000 compounds went through this panel and 20% of them were active in at least one assay; those are over-represented in the sample as a whole.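 The test compound was applied at a single concentration to cells in 96-well plates for 48 hours, and percent growth was recorded.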 A number with no mark means an inactive call. Active and inactive are the calls of the source. How the source made its calls: active means growth percent below 10; inactive means the rest.

System: SN12C renal
Test: NCI-60 one-dose screen, 48 h (100 = growth as untreated, 0 = no growth, -100 = all killed)
Conditions: 10 µM unless noted

Row | SMILES | growth
1 | CCCc1cc(=O)n2c(C(=O)Nc3ccccc3OC)c(C(=O)Nc3ccc(F)cc3)sc2n1 | 58.1% [30 µM]
2 | C=Cc1nn2c(CCC(=O)c3nc4ccccc4[nH]3)nnc2s1 | 101%
3 | CCOC(=O)C(C(C)=O)c1nc2sc3cc(Cl)ccc3n2c(=N)c1C#N (configuration not stated) | 85.9%
4 | COc1ccc2nccc(/C=C/c3ccnc4ccc(OC)cc34)c2c1 | 118%
5 | COc1ccc(-c2c(-c3cc(OC)c(OC)c(OC)c3)noc2N)cc1 | 27.6%
6 | COc1ccc(-c2cc(C(=O)Nc3nc4cc(C)c(C)cc4s3)nc3cc(-c4ccccc4)nn23)cc1OC | 107%
7 | COc1ccc(-c2cc(Cc3cccs3)c(=O)n(Cn3ccc4ccccc43)n2)cc1 | 97.7%
8 | COc1ccc(-c2cc(Cc3cccs3)c(=O)n(Cn3cncn3)n2)cc1 | 93.1%
9 | Cn1c(=O)c2c(nc(Br)n2CCC(=O)Nc2ccc(F)cc2)n(C)c1=O | 106%
10 | COc1ccc(/C=C/C(=O)Nc2cccnc2Nc2ccc(F)cc2)cc1 | 89.3%
11 | O=C1NCC(Nc2ccc(Br)cc2Cl)C(=O)N1 (configuration not stated) | 102%
12 | CC/C=C\C=C/C(=O)N/C=C/CC1Cc2cccc(O)c2C(=O)O1 (configuration not stated) | 101%
13 | Cc1cc(C)c2c(c1)N1OC(C2)C[C@H]1/C=C/c1ccccc1 (some centres not stated) | 92.2%
14 | Cc1cc(=O)n2n1-c1ccc(Cl)cc1NC(=O)C2 | 99.1%
15 | CC[C@H](C)C(=O)O[C@H]1C[C@@H](C)C=C2C=C[C@H](C)[C@H](CC[C@@H]3C[C@@H](O)CC(=O)O3)[C@H]21 | 42.5%
16 | O=C1/C(=C/c2ccc([N+](=O)[O-])o2)Oc2ccc(Br)cc21 | 40.3%
17 | O=C1NCN(c2ccccc2)C12CCN(CCCC(c1ccc(F)cc1)c1ccc(F)cc1)CC2 | 60.5%
18 | N#Cc1cnc2cc(OC[C@H](O)CO)c(NC(=O)CC3CSSC3)cc2c1Nc1ccc(OCc2cccc(F)c2)c(Cl)c1 | -65.7% (active)
19 | COc1ccc(OC)c2c1[nH]c(=O)c1c3ccccc3cn21 | -92.9% (active)
20 | COc1cc(C2CC(=O)Nc3c2cc(Br)c2ccccc32)cc(Br)c1OC (configuration not stated) | 54.5%
21 | COC(=O)CCC1=C(C)/C(=C/c2[nH]c(-c3ccc[nH]3)cc2OC)N=C1C | 34.8%

System: UO-31 renal
Test: as above
Conditions: 10 µM unless noted

Row | SMILES | growth
22 | O=[N+]([O-])c1ccc(N/N=C/c2c(O)ccc3ccccc23)nc1 | 9.52% (active)
23 | COc1cc(/C=C/c2nnc(-c3cc(-c4ccccc4)n[nH]3)o2)cc(OC)c1OC | 80%
24 | COc1cc2c(-c3nc4cc(Cl)c(F)cc4s3)cc(=O)oc2c(C)c1OC | -94.4% (active)
25 | COc1cccc(-c2nnc(N)o2)c1 | 97.1%
26 | CSc1nc2c(c(=O)n1C)C(c1ccccc1)C1=C(N2)/C(=C/c2ccccc2)CCC1 (configuration not stated) | 34.9%
27 | CCCCCCC/C(=N\N=C(N)N)c1ccc(O)cc1 | 42.8%
28 | CCOC(=O)c1c(NC(=O)C2CCCCC2C(=O)O)sc2c1CCCC2 (configuration not stated) | 81.4%
29 | C[N+]1(CCC[N+]2(C)C[C@@H]3[C@H](C2)[C@@H]2C=C[C@H]3C2)CCOCC1 (some centres not stated) | 73.9%
30 | O=C(CCc1nnc(SCc2ccccc2)s1)c1nc2ccccc2[nH]1 | 74.3%
31 | c1csc([C@@H]2C[C@@H]3Cc4ccc5ccccc5c4N2O3)c1 | 70.2%
32 | O=C1/C(=C/c2ccc([N+](=O)[O-])s2)Oc2ccc(Br)cc21 | -87.4% (active)
33 | CCCCCCC(C)(O)c1ccccc1 (configuration not stated) | 80.3%
34 | CCOC(Cc1c(N)[nH]c(=S)[nH]c1=O)OCC | 86%
35 | CCN1C2=C(SC(=S)C1=C1SC(C(=O)OC)=C(C(=O)OC)S1)SC(=Nc1ccc(OC)cc1)C2=O | -73% (active)
36 | CCOc1nc(-c2ccccc2)cc2c(O)c(-c3nnco3)[nH]c(=O)c12 | 29.1%
37 | COc1cccc2c1O/C(=C\c1c([N+](=O)[O-])ncn1C)C2=O | 78.7%
38 | CCCc1cc(=O)n2c(C(=O)Nc3ccccc3OC)c(C(=O)Nc3ccc(F)cc3)sc2n1 | 19.7% [30 µM]
39 | C=Cc1nn2c(CCC(=O)c3nc4ccccc4[nH]3)nnc2s1 | 76.2%

Row | SMILES | growth
40 | CCOC(=O)C(C(C)=O)c1nc2sc3cc(Cl)ccc3n2c(=N)c1C#N (configuration not stated) | 76.1%
41 | COc1ccc2nccc(/C=C/c3ccnc4ccc(OC)cc34)c2c1 | 97%
42 | COc1ccc(-c2c(-c3cc(OC)c(OC)c(OC)c3)noc2N)cc1 | 41.7%
43 | COc1ccc(-c2cc(C(=O)Nc3nc4cc(C)c(C)cc4s3)nc3cc(-c4ccccc4)nn23)cc1OC | 103%
44 | COc1ccc(-c2cc(Cc3cccs3)c(=O)n(Cn3ccc4ccccc43)n2)cc1 | 83%
45 | COc1ccc(-c2cc(Cc3cccs3)c(=O)n(Cn3cncn3)n2)cc1 | 86.4%
46 | Cn1c(=O)c2c(nc(Br)n2CCC(=O)Nc2ccc(F)cc2)n(C)c1=O | 78.3%
47 | COc1ccc(/C=C/C(=O)Nc2cccnc2Nc2ccc(F)cc2)cc1 | 95.4%
48 | O=C1NCC(Nc2ccc(Br)cc2Cl)C(=O)N1 (configuration not stated) | 67.7%
49 | Cc1cc(C)c2c(c1)N1OC(C2)C[C@H]1/C=C/c1ccccc1 (some centres not stated) | 79.1%
50 | Cc1cc(=O)n2n1-c1ccc(Cl)cc1NC(=O)C2 | 89.6%
51 | CC[C@H](C)C(=O)O[C@H]1C[C@@H](C)C=C2C=C[C@H](C)[C@H](CC[C@@H]3C[C@@H](O)CC(=O)O3)[C@H]21 | 74.7%
52 | O=C1/C(=C/c2ccc([N+](=O)[O-])o2)Oc2ccc(Br)cc21 | -18.6% (active)
53 | O=C1NCN(c2ccccc2)C12CCN(CCCC(c1ccc(F)cc1)c1ccc(F)cc1)CC2 | 26.1%
54 | N#Cc1cnc2cc(OC[C@H](O)CO)c(NC(=O)CC3CSSC3)cc2c1Nc1ccc(OCc2cccc(F)c2)c(Cl)c1 | 47.6%
55 | COc1ccc(OC)c2c1[nH]c(=O)c1c3ccccc3cn21 | -81.4% (active)
56 | COc1cc(C2CC(=O)Nc3c2cc(Br)c2ccccc32)cc(Br)c1OC (configuration not stated) | 0.792% (active)
57 | COC(=O)CCC1=C(C)/C(=C/c2[nH]c(-c3ccc[nH]3)cc2OC)N=C1C | -50.9% (active)
